Bioassay records as filed in PubChem BioAssay.
Sampled rows, rich in hits. Any-hit rate of the full collection: about 4.6%.
LASV entry inh = inhibitors of Lassa virus binding or cell entry; Potency, µM (doses to about 37.9 µM), without a hit: at the highest dose activity change, negative = inhibition, actives largely listed as inhibitors; Lassa virus pseudotype entry inhibition, cell reporter; AID 540256; 1.2% of 300,000 active; calls by dose curve; tested in HEK293 cells; note: nearly all actives have a fitted effect of over 50% in size
VACV mCherry inh = inhibitors of vaccinia virus infection (mCherry reporter signal); Vaccinia virus mCherry reporter infection, fluorescence; Potency, µM (doses to about 36.5 µM), for the others: top-dose activity change, negative = inhibition, hits mostly inhibitors; 0.63% of 310,000 active; calls by dose curve; tested in A549 cells; note: nearly all actives have a fitted effect of over 35% in size
HCV inhibitor = blocks hepatitis C virus; Potency, µM (titrated, usually from 41.8 µM), inactives show top-dose activity change, negative = inhibition, actives largely listed as inhibitors; Huh7.5.1 HCVcc-Cre infection, luciferase reporter, 44 h; 3.4% of 340,000 active; active = well fitted inhibition curve with a large enough effect; inconclusive = small, poorly fitted or top-dose-only effect, or another doubt; inactive = no such curve, though single readings can be large or run the other way
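Compounds are dispensed onto cells plated 4 h earlier at 1,000 per well, with HCVcc-Cre virus (about 0.5 moi) added next. Following 44 h of culture, luminescent signal is measured for 15 sec after 15 min with substrate at room temperature.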
Vaccinia Venus = inhibitors of vaccinia virus (Venus reporter); Vaccinia virus Venus reporter expression, fluorescence; Potency, µM (series often up to 36.5 µM), inactives show at the highest dose activity change, negative = inhibition, most hits filed as inhibitors; 0.46% of 330,000 active; calls by dose curve; tested in A549 cells; note: nearly all actives have a fitted effect of over 30% in size
Marburg entry inh = blocks Marburg virus binding to or entry into cells; Potency, µM (titrated, usually from 37.8 µM), inactives show top-dose activity change, negative = inhibition, usual class: inhibitors; Marburg virus pseudotyped entry inhibition, cell reporter; AID 540276; 1.8% of 300,000 active; calls by dose curve; tested in HEK293 cells
An asterisk follows results filed as active; i = inactive; u = inconclusive; x = no result shown; ! = not confirmed by another sample; [ ] = remark or other dose. % is set by controls: 0 for no effect and ±100 for the full control effect; potency is the fitted concentration of half-maximal effect.

SMILES	LASV entry inh	VACV mCherry inh	HCV inhibitor	Vaccinia Venus	Marburg entry inh
OCCN1CCN(CC(O)COC(c2ccc(F)cc2)c2ccc(F)cc2)CC1 (stereo unspecified)	u	i	u	-6.0%	2µM*
Oc1ccc2ccccc2c1C1Nc2cccc3cccc(c23)N1	13.9%	u	-3.7%	u	4.8%
Cc1cc(NCCN2CCCCC2)n2c(nc3ccccc32)c1C#N	x	x	7.08µM*	x	x
CCN1CCN(c2ncc(C(=O)Nc3cc(Cl)ccc3OC)c3ccccc23)CC1	u	u	u	u	2µM*
CCCC(=O)NCC(c1ccc2c(c1)OCO2)N1CCOCC1 (stereo unspecified)	-12.9%[46.1 µM]	-4.5%	x	-1.0%	x
Cc1cc(N(C)Cc2ccccc2)nc(-c2ccccc2)n1	1.8%	x	10µM*	x	u
CCC(C)NC(=S)Nc1ccc2nc(N3CCOCC3)cc(C)c2c1 (stereo unspecified)	x	x	11.2µM*	x	x
Nc1nc2ccccc2n1CCOc1ccc(Cl)cc1	1.3%	-25.8%	-18.5%	-24.1%	u
CCN(C[C@H]1N[C@@](Cc2ccccc2)(C(=O)OC)[C@H]2C(=O)N(C)C(=O)[C@@H]12)S(=O)(=O)c1ccc(C(F)(F)F)cc1	x	-16.0%	u	0.0%	x
Fc1ccc(Nc2c3c(nc4ccccc24)CCC3)cc1	u	-28.4%	14.1µM*	-23.2%	u
CCOC(=O)C1(CCc2ccccc2)CCN(Cc2ccc(OC)cc2)CC1	u	i	18.8%	0.9%	u
Cc1nnnn1/C(=C\c1ccccc1)C(=O)OCC(=O)Nc1cccc(S(=O)(=O)N(C)C)c1	x	x	10µM*	x	x
CCCOC(=O)C(C)n1cnc2scc(-c3ccc(C)cc3)c2c1=O (stereo unspecified)	x	x	22.4µM*	x	x
O=c1cc(-c2ccc(F)cc2)nc(SCc2nc(-c3ccc(Cl)cc3)no2)[nH]1	8.2%[46.1 µM]	i	x	-5.1%	x
CCOCc1c(C(=O)N2CCN(CCOc3ccc(Cl)cc3)CC2)oc2ccccc12	u	-21.5%	5.62µM*	-6.8%	u
O=C(Nc1cccc(Br)c1)Nc1nc2c(s1)CCCCCC2	4.3%[46.1 µM]	-20.8%	x	-16.4%	x
CC[C@]12c3[nH]c4ccccc4c3CCN1C(=O)C(CC(=O)NCc1cccc(C(F)(F)F)c1)C[C@@H]2C(=O)N1CCN(C(=O)C2CC2)CC1 (stereo partly specified)	x	-9.4%	u	-24.7%	x
O=c1cc(CSc2ncn[nH]2)[nH]c2c(Cl)cccc12	14.6%[46.1 µM]	-11.3%	x	-19.3%	x
C(=Nc1cccnc1)c1ccc2ccccc2n1	x	22.9%	x	-4.1%	x
COc1cccc(CNC(=O)Cc2ccc(NC(=O)N3CCSc4ncccc43)cc2)c1OC	-10.6%[46.1 µM]	-7.6%	x	-13.9%	x
Cc1cc([N+](=O)[O-])ccc1NC(=O)CN1C2CCC1CC(NC(=O)NC13CC4CC(CC(C4)C1)C3)C2 (stereo unspecified)	-20.8%[46.1 µM]	i	2.51µM*	-26.8%	u
CCN(C(=O)CN(C)S(=O)(=O)c1ccc2c(c1)c(=O)n(C)c(=O)n2C)c1ccc(OC)cc1	-6.8%[46.1 µM]	-15.6%	x	-3.2%	0.6%[46.1 µM]
Cc1ccc2c(c1)N(C(=O)N1CCC(C(=O)NCc3ccccc3F)CC1)CC(C)O2 (stereo unspecified)	-16.3%[46.1 µM]	-12.2%	x	-12.2%	x
Cc1oc2ccc(O)c(CN(C)C)c2c1C(=O)c1ccccc1	u	-21.4%	28.7%	-23.3%	11.2µM*
Cc1cnc(C)c(-c2ccc(O)c(CN3CCN(C=O)CC3)c2)n1	x	-9.7%	x	-4.7%	x
SMILES	LASV entry inh	VACV mCherry inh	HCV inhibitor	Vaccinia Venus	Marburg entry inh
Cc1nn(-c2ccccc2)cc1/C=N/O	25.5%	x	2.5%	x	23.8%
O=C(COc1ccc2c(-c3ccccc3)cc(=O)oc2c1)Nc1ccc(CCO)cc1	x	x	7.08µM*	x	x
Cc1cc(C)nc(S[C@@H]2C[C@@H](C(=O)N3CCCN(C)CC3)N(Cc3cc(F)ccc3F)C2)n1	x	-12.5%	x	-5.6%	x
CCNC(=S)N(CCc1c(C)[nH]c2ccc(C)cc12)Cc1cccs1	-25.2%	-16.2%	u	-15.9%	-9.1%[46.1 µM]
C[C@H]1CN(Cc2ccccc2)C(=O)[C@H]1CC(=O)Nc1ccccc1	-9.2%[46.1 µM]	x	x	x	x
COc1ccc(/C=C2\SC(=O)N(CCCC(=O)Nc3cc(Cl)ccc3C(=O)O)C2=O)cc1	0.398µM*	i	-5.9%	-1.8%	1.26µM*
CC(=O)N1C(=O)C(=C2C=C(C)OC(C)=C2)c2ccccc21	21.4%	x	10µM*	x	12.6%
Cc1cc(C)n2nc(-c3sccc3-n3c(C)ccc3C)cc2n1	-6.1%	x	8.91µM*	u	-21.0%
CCOC(=O)c1cc(C)n(Cc2ccc(OCC)c(OC)c2)c1C	-17.9%	x	11.2µM*	x	-24.2%
CCOC(=O)C1(Cc2cccc(OC)c2)CCN(CCO)CC1	9.3%	-5.4%	-14.0%	-0.7%	0.0%[46.1 µM]
O=C(CSc1nnc(-c2c[nH]c3ccccc23)o1)N(Cc1ccccc1)c1ccc(F)cc1	u	u	u	u	18.3µM*
COc1ccc([N+](=O)[O-])cc1NC(=O)C(C)N(C)Cc1cccc(OC)c1OC (stereo unspecified)	u	-26.2%	35.5µM*	-17.3%	u
CC1=C[C@@H](COCc2ccccc2)O[C@@]2(C1)C(=O)N(Cc1ccc(Br)cc1)c1ccccc12	u	x	x	x	3.7%[14.2 µM]
Cc1nc2c(=O)n(C)c(=O)n(C)c2nc1Cl	u	u	14.1µM*	-20.9%	8.2µM*
Cc1ccc(N(C(=O)CCC(=O)Nc2nccs2)C(C(=O)NC(C)(C)C)c2ccc(O)cc2)cc1 (stereo unspecified)	-15.1%[46.1 µM]	i	-15.4%	-7.2%	8.91µM*
COc1cc(/C=C2\COC/C(=C\c3ccc(O)c(OC)c3)C2=O)ccc1O	u	u	11.2µM*	u	u
CC[C@]12c3[nH]c4ccc(Cl)cc4c3CCN1C(=O)[C@@H](CC(=O)NCc1cccc(C(F)(F)F)c1)C[C@@H]2C(=O)N1CCN(C(=O)C2CC2)CC1	x	i	35.5µM*	u	x
CC(C)Oc1cccc(C(=O)C2CCCN(Cc3cccn3-c3cccnc3)C2)c1 (stereo unspecified)	x	x	11.2µM*	x	x
CC(=O)Nc1ccc(/C=C/c2nc3ccccc3s2)cc1	x	20.4%	x	34.6%	x
O=S(=O)(c1ccc2nc(Nc3ccc(Br)cc3F)ccc2c1)N1CCCC1	-0.2%[46.1 µM]	-17.0%	x	-9.0%	x
COc1cc(/C=N/NC(=Nc2ccc(C)cc2)c2nc3ccccc3s2)ccc1O	13µM*	x	u	x	u
Cc1cc(N2CCOCC2)nc2ccc(NC(=S)NCCN(C)C)cc12	-3.6%	u	u	-6.7%	u
CC(C)C[C@H](NC(=O)c1nc[nH]c1C(=O)N[C@@H](CC(C)C)C(=O)OC(C)(C)C)C(=O)OC(C)(C)C	x	u	u	10µM*	x
COc1ccc2[nH]c3c(NCCCOC(C)C)ncnc3c2c1	u	-28.3%	11.2µM*	-17.0%	u
O=C(c1ccco1)n1nc(-c2ccccc2)nc1NCc1ccccc1Cl	4.9%[46.1 µM]	-15.0%	x	-17.3%	u
COc1cc(-c2nc3ccccc3s2)ccc1O	u	-3.6%	u	-2.6%	1.3%
Cc1cc(N2CCOCC2)nc2ccc(NC(=S)NCCC(C)C)cc12	u	u	10µM*	-27.5%	-19.7%[46.1 µM]
